About 8,800 targets were measured; listed, in parts, are those with a hit and a random draw of the rest. About 0.5% of all pairs of compound and target were hits.
Experiments:
Experiment in all cases: log2 fold change, soluble protein after heating vs DMSO (PISA); higher = thermal stabilisation; K562 lysate, 10 uM; active = over 0.2 and 3.5 SD of the protein, either way, in both replicates (recomputed)
[1] = compound: CS(=O)(=O)CCNCc1ccc(-c2ccc3ncnc(Nc4ccc(OCc5cccc(F)c5)c(Cl)c4)c3c2)o1 [lapatinib]
Method in brief: (§1)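 Soluble protein was defined as the supernatant remaining after 21,000xg for 90 min, following pooling of heated aliquots and adjustment to 0.5% NP-40 at 4°C. Before that, crude K562 extract at 1 mg/mL protein in PBS pH 7.4 with 1 mM MgCl2 was treated with 10 μM compound for 30 min and heated for 3 min across 48°C-58°C. Quantification used TMTpro 16plex LC-MS/MS with channel sums equalised, and values are log-two fold changes in thermal stability relative to solvent controls from duplicates.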

[2] = compound: CS(=O)(=O)N1CCN(Cc2cc3nc(-c4cccc5[nH]ncc45)nc(N4CCOCC4)c3s2)CC1 [pictilisib]
Method in brief: as §1

[3] = compound: C[C@@H](Oc1cc(-c2cnn(C3CCNCC3)c2)cnc1N)c1c(Cl)ccc(F)c1Cl [crizotinib]
Method in brief: as §1

[4] = compound: C[C@H](C1=CC=C(C=C1)C(=O)NC2=C3C=CNC3=NC=C2)N
Method in brief: as §1

[5] = compound: C[C@H](Nc1ncnc2nc[nH]c12)c1cc2cccc(Cl)c2c(=O)n1-c1ccccc1 [duvelisib]
Method in brief: as §1

[6] = compound: Cc1cc(Nc2cc(CN3CCOCC3)c3nc(C)c(Cc4ccc(Cl)cc4F)n3n2)n[nH]1 [gandotinib]
Method in brief: as §1

[7] = compound: Cc1cc(Nc2cc(N3CCN(C)CC3)nc(Sc3ccc(NC(=O)C4CC4)cc3)n2)n[nH]1 [tozasertib]
Method in brief: as §1

[8] = compound: Cc1ccc(-n2nc(C(C)(C)C)cc2NC(=O)Nc2ccc(OCCN3CCOCC3)c3ccccc23)cc1 [doramapimod]
Method in brief: as §1

[9] = compound: Cc1ccc(NC(=O)c2ccc(CN3CC[C@H](N(C)C)C3)c(C(F)(F)F)c2)cc1Nc1nccc(-c2cncnc2)n1 [bafetinib]
Method in brief: as §1

[10] = compound: Cc1cccc(CC(=O)N2CCc3c2ccc(-c2cn(C)c4ncnc(N)c24)c3F)n1
Method in brief: as §1

[11] = compound: Cc1cn(-c2cc(NC(=O)c3ccc(C)c(Nc4nccc(-c5cccnc5)n4)c3)cc(C(F)(F)F)c2)cn1 [nilotinib]
Method in brief: as §1

[12] = compound: Cc1nc(Nc2n[nH]c3c2CN(C(=O)N[C@H](CN(C)C)c2ccccc2)C3(C)C)c2sccc2n1
Method in brief: as §1

[13] = compound: Cc1nc(Nc2ncc(C(=O)Nc3c(C)cccc3Cl)s2)cc(N2CCN(CCO)CC2)n1 [dasatinib]
Method in brief: as §1

[14] = compound: Cc1ncc(-c2ccnc(Nc3ccc(S(C)(=O)=O)cc3)n2)n1C(C)C
Method in brief: as §1

[15] = compound: Cn1cc(-c2ccc3c(c2)CCN3C(=O)Cc2cccc(C(F)(F)F)c2)c2c(N)ncnc21
Method in brief: as §1

[16] = compound: Cn1cc(CNCC2CCN(c3ncc(C(=O)NO)cn3)CC2)c2ccccc21 [quisinostat]
Method in brief: as §1

[17] = compound: Cn1cncc1[C@@](N)(c1ccc(Cl)cc1)c1ccc2c(c1)c(-c1cccc(Cl)c1)cc(=O)n2C [tipifarnib]
Method in brief: as §1

[18] = compound: NC(=O)Nc1cc(-c2cccc(F)c2)sc1C(=O)N[C@H]1CCCNC1
Method in brief: as §1

[19] = compound: NC(=O)c1cnc(N[C@@H]2CCCC[C@@H]2N)nc1Nc1cccc(-n2nccn2)c1
Method in brief: as §1

[20] = compound: NC1(c2ccc(-c3nc4ccn5c(=O)[nH]nc5c4cc3-c3ccccc3)cc2)CCC1
Method in brief: as §1

Measured: log2 fold change

XPO5 (UniProt Q9HAV4)
Chain of UniProt Q9HAV4 (Q9HAV4 whole entry, looked up): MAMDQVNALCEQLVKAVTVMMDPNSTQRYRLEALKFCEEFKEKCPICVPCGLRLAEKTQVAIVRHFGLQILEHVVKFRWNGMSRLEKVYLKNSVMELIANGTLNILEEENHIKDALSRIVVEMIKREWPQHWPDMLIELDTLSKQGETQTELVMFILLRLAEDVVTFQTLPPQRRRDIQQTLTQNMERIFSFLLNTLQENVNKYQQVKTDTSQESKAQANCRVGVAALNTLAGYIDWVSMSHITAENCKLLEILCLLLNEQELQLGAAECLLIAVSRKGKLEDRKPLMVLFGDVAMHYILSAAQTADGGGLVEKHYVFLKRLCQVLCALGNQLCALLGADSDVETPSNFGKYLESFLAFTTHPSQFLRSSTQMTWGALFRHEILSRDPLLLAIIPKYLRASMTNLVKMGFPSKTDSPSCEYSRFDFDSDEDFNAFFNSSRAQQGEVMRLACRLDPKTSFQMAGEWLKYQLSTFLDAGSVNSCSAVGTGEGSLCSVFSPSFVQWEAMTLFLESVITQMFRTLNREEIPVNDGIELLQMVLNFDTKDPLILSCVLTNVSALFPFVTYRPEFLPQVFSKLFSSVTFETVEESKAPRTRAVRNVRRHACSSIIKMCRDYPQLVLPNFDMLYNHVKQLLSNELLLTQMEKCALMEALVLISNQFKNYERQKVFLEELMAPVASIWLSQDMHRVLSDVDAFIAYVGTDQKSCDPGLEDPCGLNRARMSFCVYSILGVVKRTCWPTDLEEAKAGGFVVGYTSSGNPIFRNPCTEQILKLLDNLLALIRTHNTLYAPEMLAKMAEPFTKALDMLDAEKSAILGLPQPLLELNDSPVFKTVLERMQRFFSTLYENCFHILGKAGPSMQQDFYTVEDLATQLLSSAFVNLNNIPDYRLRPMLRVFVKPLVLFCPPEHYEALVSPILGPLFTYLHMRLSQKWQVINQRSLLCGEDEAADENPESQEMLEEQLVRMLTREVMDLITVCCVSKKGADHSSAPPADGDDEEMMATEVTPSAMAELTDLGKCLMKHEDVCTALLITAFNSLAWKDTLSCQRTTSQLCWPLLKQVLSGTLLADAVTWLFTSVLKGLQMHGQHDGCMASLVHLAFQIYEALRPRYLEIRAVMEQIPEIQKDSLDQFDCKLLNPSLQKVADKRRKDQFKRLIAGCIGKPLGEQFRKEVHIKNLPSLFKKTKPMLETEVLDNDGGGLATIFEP
inactive: [1] -0.042 | [2] 0 | [3] -0.085 | [4] -0.041 | [5] -0.017 | [6] -0.14 | [7] 0.013 | [8] -0.008 | [9] -0.006 | [10] 0.049 | [11] -0.025 | [12] -0.016 | [13] -0.068 | [14] 0.013 | [15] 0.005 | [16] -0.092 | [17] -0.015 | [18] 0.029 | [19] 0.023 | [20] -0.024

YEATS4 (UniProt O95619)
inactive: [1] 0.023 | [2] 0.026 | [3] 0.02 | [5] -0.015 | [6] -0.126 | [7] -0.006 | [8] 0.064 | [9] -0.033 | [10] -0.083 | [11] 0.1 | [12] 0.154 | [13] 0.11 | [14] -0.196 | [15] 0.035 | [16] -0.038 | [17] 0.071 | [18] -0.011 | [19] 0.018 | [20] 0.044
active: [4] 0.609

ZNF318 (UniProt Q5VUA4)
inactive: [1] 0.031 | [2] 0.059 | [3] 0.023 | [4] -0.008 | [5] 0.046 | [6] -0.021 | [7] -0.019 | [8] -0.01 | [9] -0.086 | [10] 0.112 | [11] 0.043 | [12] -0.05 | [13] -0.104 | [14] -0.034 | [15] -0.002 | [16] 0.088 | [17] -0.065 | [18] -0.004 | [19] -0.078 | [20] -0.028

WRB (UniProt O00258)
Chain of UniProt O00258 (O00258 whole entry, looked up): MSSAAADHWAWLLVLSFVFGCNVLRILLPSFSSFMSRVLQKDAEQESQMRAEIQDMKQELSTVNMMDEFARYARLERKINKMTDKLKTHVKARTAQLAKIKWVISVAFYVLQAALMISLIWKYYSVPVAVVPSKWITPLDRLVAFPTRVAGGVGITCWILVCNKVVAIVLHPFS
inactive: [1] -0.067 | [2] -0.118 | [3] 0.034 | [4] -0.138 | [5] 0.006 | [7] -0.033 | [8] -0.074 | [9] -0.017 | [10] 0.339 | [11] 0.06 | [12] -0.017 | [13] -0.014 | [14] 0.183 | [15] 0.082 | [16] 0.015 | [17] -0.044 | [18] -0.005 | [19] 0.071 | [20] 0.024
active: [6] 0.348

VAC14 (UniProt Q08AM6)
Chain of UniProt Q08AM6 (Q08AM6 whole entry, looked up): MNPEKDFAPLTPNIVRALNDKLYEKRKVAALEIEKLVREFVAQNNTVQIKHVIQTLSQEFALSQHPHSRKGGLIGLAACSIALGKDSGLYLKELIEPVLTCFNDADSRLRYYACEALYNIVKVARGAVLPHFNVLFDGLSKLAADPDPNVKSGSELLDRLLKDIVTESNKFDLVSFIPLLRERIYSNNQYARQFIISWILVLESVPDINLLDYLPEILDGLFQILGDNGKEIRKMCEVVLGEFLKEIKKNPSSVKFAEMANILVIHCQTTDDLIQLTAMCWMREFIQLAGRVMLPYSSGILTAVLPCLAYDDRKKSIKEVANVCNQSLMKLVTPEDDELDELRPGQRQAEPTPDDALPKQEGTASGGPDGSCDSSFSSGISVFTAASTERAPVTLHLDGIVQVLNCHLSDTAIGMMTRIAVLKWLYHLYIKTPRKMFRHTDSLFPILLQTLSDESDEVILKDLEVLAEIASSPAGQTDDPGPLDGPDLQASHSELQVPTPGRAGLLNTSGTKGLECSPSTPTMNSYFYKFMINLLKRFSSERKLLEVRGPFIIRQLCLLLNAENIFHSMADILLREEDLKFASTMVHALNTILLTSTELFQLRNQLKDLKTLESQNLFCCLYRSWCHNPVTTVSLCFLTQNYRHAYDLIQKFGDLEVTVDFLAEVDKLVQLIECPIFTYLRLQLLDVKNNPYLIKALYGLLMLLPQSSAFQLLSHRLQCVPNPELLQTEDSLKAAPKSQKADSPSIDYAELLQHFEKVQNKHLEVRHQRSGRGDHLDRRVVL
inactive: [1] -0.034 | [2] -0.005 | [3] -0.047 | [4] -0.028 | [5] -0.004 | [6] -0.069 | [7] -0.005 | [8] 0.037 | [9] -0.036 | [10] 0.067 | [11] -0.014 | [12] 0.018 | [13] -0.022 | [14] 0.009 | [15] 0.058 | [16] -0.07 | [17] -0.059 | [18] 0.012 | [19] -0.002 | [20] -0.027

VPS11 (UniProt Q9H270)
inactive: [1] -0.025 | [2] -0.027 | [3] -0.029 | [4] -0.008 | [5] -0.04 | [6] -0.083 | [7] 0.024 | [8] 0.039 | [9] -0.077 | [10] 0.065 | [11] -0.007 | [12] -0.008 | [13] -0.003 | [14] -0.018 | [15] -0.002 | [16] -0.055 | [17] -0.002 | [18] 0.06 | [19] -0.003 | [20] 0.003

WIPI2 (UniProt Q9Y4P8)
inactive: [1] 0.006 | [2] -0.024 | [3] -0.02 | [4] -0.086 | [5] -0.008 | [6] 0.089 | [7] -0.003 | [8] 0.098 | [9] -0.025 | [10] 0.035 | [11] 0.032 | [12] 0.043 | [13] 0.007 | [14] -0.018 | [15] -0.004 | [16] -0.054 | [17] 0.011 | [18] 0.053 | [19] -0.005 | [20] 0.021

WDCP (UniProt Q9H6R7)
inactive: [1] -0.048 | [2] 0.017 | [3] -0.079 | [4] 0.022 | [5] 0.038 | [6] -0.058 | [7] -0.03 | [8] -0.02 | [9] -0.027 | [10] 0.002 | [11] -0.01 | [12] 0.001 | [13] -0.035 | [14] 0.006 | [15] -0.018 | [16] -0.107 | [17] 0.009 | [18] 0.014 | [19] -0.069 | [20] 0.007

VPS16 (UniProt Q9H269)
inactive: [1] -0.014 | [2] 0.005 | [3] -0.08 | [4] -0.019 | [5] 0.013 | [6] -0.024 | [7] 0.004 | [8] -0.013 | [9] -0.051 | [10] 0.03 | [11] 0 | [12] 0.011 | [13] -0.013 | [14] 0.014 | [15] 0.021 | [16] -0.095 | [17] -0.012 | [18] 0.022 | [19] 0.004 | [20] 0.009

ZMYM2 (UniProt Q9UBW7)
inactive: [1] 0.028 | [2] -0.147 | [3] -0.079 | [4] 0.098 | [5] 0.028 | [6] -0.329 | [7] 0.046 | [8] 0.041 | [9] -0.024 | [10] -0.084 | [11] -0.04 | [12] 0.001 | [13] -0.023 | [14] -0.007 | [15] 0.035 | [16] -0.082 | [17] 0.08 | [18] 0.056 | [19] 0.099 | [20] -0.033

XPOT (UniProt O43592)
inactive: [1] -0.033 | [2] 0.013 | [3] -0.051 | [4] -0.044 | [5] 0.022 | [6] -0.086 | [7] -0.007 | [8] 0 | [9] -0.04 | [10] 0.057 | [11] -0.011 | [12] -0.017 | [13] -0.064 | [14] 0 | [15] -0.004 | [16] -0.056 | [17] 0.005 | [18] 0.037 | [19] 0.003 | [20] -0.001

VASP (UniProt P50552)
inactive: [1] -0.006 | [2] 0.004 | [3] 0.007 | [4] -0.017 | [5] 0.047 | [6] 0.005 | [7] 0.019 | [8] -0.004 | [9] 0.136 | [10] 0.009 | [11] -0.025 | [12] -0.002 | [13] -0.061 | [14] -0.014 | [15] -0.001 | [16] 0.012 | [17] 0.008 | [18] -0.012 | [19] -0.006 | [20] 0.013

USP10 isoform 2 (UniProt Q14694)
inactive: [1] -0.01 | [2] -0.015 | [3] -0.03 | [4] -0.024 | [5] 0.009 | [6] -0.046 | [7] -0.014 | [8] -0.016 | [9] -0.014 | [10] 0.028 | [11] -0.022 | [12] 0.013 | [13] -0.058 | [14] 0.013 | [15] -0.013 | [16] -0.081 | [17] -0.007 | [18] 0.034 | [19] -0.011 | [20] -0.012

VAMP2 (UniProt P63027)
inactive: [1] 0.045 | [2] -0.05 | [3] 0.105 | [4] 0.062 | [5] 0.051 | [6] -0.057 | [7] 0.074 | [8] -0.083 | [9] -0.002 | [10] -0.147 | [11] -0.034 | [12] 0.034 | [13] 0.002 | [14] 0.066 | [15] -0.009 | [16] 0.262 | [17] 0.041 | [18] -0.027 | [19] 0.019 | [20] 0.067

ZZEF1 (UniProt O43149)
Chain of UniProt O43149 (O43149 whole entry, looked up): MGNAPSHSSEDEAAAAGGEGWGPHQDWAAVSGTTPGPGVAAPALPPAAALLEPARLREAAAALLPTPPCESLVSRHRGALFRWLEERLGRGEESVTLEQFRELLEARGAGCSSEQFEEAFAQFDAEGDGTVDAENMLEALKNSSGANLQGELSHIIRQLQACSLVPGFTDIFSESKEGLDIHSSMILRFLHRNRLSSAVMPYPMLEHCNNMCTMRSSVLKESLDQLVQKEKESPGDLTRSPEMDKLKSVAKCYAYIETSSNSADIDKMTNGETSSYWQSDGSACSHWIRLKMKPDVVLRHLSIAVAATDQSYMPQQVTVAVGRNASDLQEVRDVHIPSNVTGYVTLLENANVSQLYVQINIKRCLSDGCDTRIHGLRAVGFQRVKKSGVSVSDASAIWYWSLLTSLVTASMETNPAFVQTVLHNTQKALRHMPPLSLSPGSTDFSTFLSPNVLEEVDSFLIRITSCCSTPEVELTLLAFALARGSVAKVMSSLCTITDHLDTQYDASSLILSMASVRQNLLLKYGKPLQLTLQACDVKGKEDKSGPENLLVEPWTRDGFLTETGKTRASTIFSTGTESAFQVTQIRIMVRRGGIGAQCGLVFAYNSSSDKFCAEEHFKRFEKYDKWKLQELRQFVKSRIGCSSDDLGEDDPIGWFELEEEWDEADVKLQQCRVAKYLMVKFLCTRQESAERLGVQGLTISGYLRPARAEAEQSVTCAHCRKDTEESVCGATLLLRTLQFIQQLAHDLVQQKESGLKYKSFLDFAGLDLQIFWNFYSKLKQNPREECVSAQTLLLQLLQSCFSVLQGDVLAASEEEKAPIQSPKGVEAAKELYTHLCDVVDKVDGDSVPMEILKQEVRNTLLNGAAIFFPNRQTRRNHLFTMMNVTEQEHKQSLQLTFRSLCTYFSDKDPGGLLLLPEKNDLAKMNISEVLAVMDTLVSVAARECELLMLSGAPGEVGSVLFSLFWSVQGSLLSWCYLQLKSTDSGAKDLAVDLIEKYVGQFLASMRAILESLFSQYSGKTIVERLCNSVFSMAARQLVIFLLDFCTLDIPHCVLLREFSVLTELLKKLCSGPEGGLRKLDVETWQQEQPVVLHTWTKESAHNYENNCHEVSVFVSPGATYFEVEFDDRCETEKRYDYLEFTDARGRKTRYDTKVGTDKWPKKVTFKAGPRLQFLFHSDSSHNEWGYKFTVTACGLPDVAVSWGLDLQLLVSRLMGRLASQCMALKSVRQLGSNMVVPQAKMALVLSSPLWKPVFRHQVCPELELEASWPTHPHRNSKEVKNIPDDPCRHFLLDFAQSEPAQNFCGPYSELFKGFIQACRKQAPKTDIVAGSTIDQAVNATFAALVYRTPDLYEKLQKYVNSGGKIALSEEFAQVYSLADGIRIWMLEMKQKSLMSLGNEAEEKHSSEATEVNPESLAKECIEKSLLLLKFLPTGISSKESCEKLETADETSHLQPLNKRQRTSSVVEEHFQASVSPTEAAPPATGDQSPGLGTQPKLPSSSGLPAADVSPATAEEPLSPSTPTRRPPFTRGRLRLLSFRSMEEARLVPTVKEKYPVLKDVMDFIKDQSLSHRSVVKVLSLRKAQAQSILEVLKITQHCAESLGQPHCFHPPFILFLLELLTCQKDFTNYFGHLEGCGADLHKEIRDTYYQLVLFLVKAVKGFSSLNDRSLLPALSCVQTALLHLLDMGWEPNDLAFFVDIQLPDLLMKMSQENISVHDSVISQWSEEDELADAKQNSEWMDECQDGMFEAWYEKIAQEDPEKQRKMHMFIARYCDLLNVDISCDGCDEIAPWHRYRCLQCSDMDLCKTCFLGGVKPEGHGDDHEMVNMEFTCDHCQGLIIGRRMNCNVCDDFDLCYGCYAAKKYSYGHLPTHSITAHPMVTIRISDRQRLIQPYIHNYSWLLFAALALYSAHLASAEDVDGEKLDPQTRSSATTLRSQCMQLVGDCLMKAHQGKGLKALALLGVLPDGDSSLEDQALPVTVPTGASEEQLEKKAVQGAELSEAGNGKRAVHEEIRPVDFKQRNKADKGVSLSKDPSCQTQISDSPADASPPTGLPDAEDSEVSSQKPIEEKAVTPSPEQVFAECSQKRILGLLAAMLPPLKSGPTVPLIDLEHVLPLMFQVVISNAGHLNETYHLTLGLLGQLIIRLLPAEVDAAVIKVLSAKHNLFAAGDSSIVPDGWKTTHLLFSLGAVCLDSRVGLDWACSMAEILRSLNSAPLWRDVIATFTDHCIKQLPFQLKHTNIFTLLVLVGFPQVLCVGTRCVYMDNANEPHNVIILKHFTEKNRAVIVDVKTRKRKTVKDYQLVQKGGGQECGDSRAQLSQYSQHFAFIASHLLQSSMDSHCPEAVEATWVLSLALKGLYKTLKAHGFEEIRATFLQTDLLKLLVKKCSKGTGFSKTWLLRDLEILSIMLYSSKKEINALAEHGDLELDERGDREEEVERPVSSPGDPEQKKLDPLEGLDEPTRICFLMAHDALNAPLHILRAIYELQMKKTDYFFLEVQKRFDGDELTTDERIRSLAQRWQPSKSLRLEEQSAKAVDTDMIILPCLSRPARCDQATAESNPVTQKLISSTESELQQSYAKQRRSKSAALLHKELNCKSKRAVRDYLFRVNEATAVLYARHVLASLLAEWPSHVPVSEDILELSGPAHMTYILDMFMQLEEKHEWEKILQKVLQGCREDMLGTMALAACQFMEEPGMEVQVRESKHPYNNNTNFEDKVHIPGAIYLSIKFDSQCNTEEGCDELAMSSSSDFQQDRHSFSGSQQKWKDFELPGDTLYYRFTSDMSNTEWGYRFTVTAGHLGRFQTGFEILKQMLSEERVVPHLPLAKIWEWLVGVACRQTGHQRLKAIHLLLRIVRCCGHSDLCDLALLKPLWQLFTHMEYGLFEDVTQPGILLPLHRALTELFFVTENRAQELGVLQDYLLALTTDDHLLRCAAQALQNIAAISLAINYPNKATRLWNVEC
inactive: [1] -0.023 | [2] -0.024 | [3] -0.092 | [4] -0.113 | [5] 0.028 | [6] 0.038 | [7] -0.011 | [8] 0.029 | [9] -0.083 | [10] 0.123 | [11] -0.022 | [12] 0 | [13] -0.018 | [14] 0.015 | [15] -0.006 | [16] -0.07 | [17] 0.007 | [18] 0.008 | [19] 0.021 | [20] -0.03

VPS39 (UniProt Q96JC1)
active: [4] 0.603
inactive: [1] -0.018 | [2] -0.018 | [3] -0.066 | [5] 0.015 | [6] -0.169 | [7] 0.021 | [8] 0.015 | [9] -0.045 | [10] -0.229 | [11] 0.03 | [12] -0.008 | [13] -0.044 | [14] 0.024 | [15] -0.003 | [16] -0.046 | [17] 0.002 | [18] 0.005 | [19] -0.008 | [20] -0.003
